{"source": "PubChem BioAssay (EPA / NIEHS)", "note": "The source made the active and inactive calls. The calls were made as follows: active = hit-call score of the fitted dose curve at least 0.9, where 1 is the maximum; inactive = score below 0.9."}
{"read-out": "flavin-containing dimethylaniline monooxygenases 3 (FMO3), FMO3 (gene 2328)", "assay": "LTEA_HepaRG_FMO3: Life Technologies and Expression Analysis (LTEA) Assay for flavin-containing dimethylaniline monooxygenases 3 (FMO3) using HepaRG (AID 2283453);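 as to AC50: differentiated human HepaRG liver cells in serum-free induction medium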", "conditions": "mRNA level, 48 h; actives raise or lower the signal", "in_short": "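Differentiated HepaRG cells in serum-free induction medium, exposed 48 h in duplicate to 8 half-log concentrations up to 100 uM in 0.5% DMSO. FMO3 mRNA by qRT-PCR, normalized to ACTB, GAPDH, POLR2A; bidirectional fit vs DMSO.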"}
{"smiles": "O=c1[nH]c(=O)[nH]c(=O)[nH]1", "outcome": "inactive"}
{"smiles": "O=[N+]([O-])c1ccc(O)c([N+](=O)[O-])c1", "AC50": "15.3 µM (active)"}
{"smiles": "O=C(O)C(F)(F)C(F)(F)C(F)(F)C(F)(F)C(F)(F)C(F)(F)C(F)(F)C(F)(F)C(F)(F)C(F)(F)F", "AC50": "69.1 µM (active)"}
{"smiles": "Cc1ccccc1N", "outcome": "inactive"}
{"smiles": "O=C(O)C(F)(F)C(F)(F)C(F)(F)C(F)(F)C(F)(F)C(F)(F)F", "outcome": "inactive"}
{"smiles": "CCC(=O)C(CC(C)N(C)C)(c1ccccc1)c1ccccc1", "note": "(stereo not drawn)", "AC50": "46.7 µM (active)"}
{"smiles": "O=C1C2(Cl)C3(Cl)C4(Cl)C(Cl)(Cl)C5(Cl)C3(Cl)C1(Cl)C5(Cl)C24Cl", "note": "(stereo not drawn)", "AC50": "22.6 µM (active)"}
{"smiles": "CN(C)N=O", "outcome": "inactive"}
{"smiles": "Oc1cccc2cccnc12", "outcome": "inactive"}
{"smiles": "C=C(C)C(=O)[O][Sn]([CH2]CCC)([CH2]CCC)[CH2]CCC", "AC50": "74.9 µM (active)"}
{"smiles": "C=CC(=O)OCCCCCC(C)C", "outcome": "inactive"}
{"smiles": "CC(=O)[O][Hg][c]1ccccc1", "AC50": "16.9 µM (active)"}
{"smiles": "CC(C)(C)c1cc(O)ccc1O", "outcome": "inactive"}
{"smiles": "CC(C)(c1ccccc1)c1ccc(O)c(C(C)(C)c2ccccc2)c1", "AC50": "78.2 µM (active)"}
{"smiles": "NC(=O)O", "outcome": "inactive"}
{"smiles": "CC(C)(OO)c1ccccc1", "outcome": "inactive"}
{"smiles": "ClC1(Cl)C2(Cl)C3(Cl)C4(Cl)C(Cl)(Cl)C5(Cl)C3(Cl)C1(Cl)C5(Cl)C24Cl", "note": "(stereo not drawn)", "outcome": "inactive"}
{"smiles": "CC(C)(C)CC(C)(C)c1ccc(O)cc1", "outcome": "inactive"}
{"smiles": "Cn1sc(Cl)cc1=O", "outcome": "inactive"}
{"smiles": "CCC(C)(C)c1ccc(O)c(C(C)(C)CC)c1", "outcome": "inactive"}
{"smiles": "CCCCCCCCc1ccc(O)cc1", "outcome": "inactive"}
{"smiles": "CCN1CCC2(CC1)COc1cc3c(cc12)N(C(=O)c1ccc(-c2ccc(-c4nnc(C)o4)cc2C)cc1)CC3", "AC50": "13.8 µM (active)"}
{"smiles": "ClCC(Cl)CCl", "outcome": "inactive"}
